Reference: PubChem BioAssay (NCATS)
Where “and” joins values, the source holds several entries; their conditions need not be identical. Equal values may be shown once. Unmarked numbers belong to inactive results. Inconclusive results are not listed. Entries that show only a call come without a potency. Calls of active or inactive are those of the source. Unless noted, the call rests on the fitted dose curve; in most records, active means well fitted curve in the direction sought with a large enough effect; inconclusive means small, poorly fitted or top-dose-only effect, or another doubt; inactive means no such curve, though single readings can be large; an effect the other way counts as inactive or inconclusive.

Tests used:
[1] = qHTS assay for small molecule activators of the p53 signaling pathway (AID 651743; active means well fitted activation curve with a large enough effect in the signal ratio, not every such curve was filed as active; the % refers to the signal ratio); settings: HCT-116 p53RE-bla, beta-lactamase FRET ratio, 16 h; active compounds read high
Outline: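 p53RE-bla HCT-116 cells carrying a beta-lactamase reporter under p53 response elements were exposed to compounds for 16 hours at 37 C. Reporter activity read as fluorescence after 2 hours at room temperature with LiveBLAzer B/G FRET substrate.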

[2] = qHTS assay for small molecule activators of the nuclear factor-kappa B (NF-kB) signaling pathway (AID 651749; active means well fitted activation curve with a large enough effect in the signal ratio; the % refers to the signal ratio); settings: NF-kB-bla ME-180 cells, beta-lactamase FRET ratio, 16 h; active compounds read high
Outline: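 NF-kB-bla ME-180 cells carrying a beta-lactamase reporter under an NF-kB response element, 2,000 cells/well, exposed to compound for 16 hr at 37C; FRET-based beta-lactamase fluorescence read-out of pathway activation.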

[3] = qHTS assay for environmental chemicals that activate the Aryl hydrocarbon Receptor (AhR) signaling pathway (AID 651777); settings: 1A2-DRE human hepatoma cells, luciferase, 24 h; active compounds read high; further: nearly all actives have a fitted effect of over 15% in size
Outline: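 Quantitative HTS in stably transfected human liver-derived cells whose luciferase gene sits downstream of the CYP1A2 promoter and dioxin response element. After 24 hr exposure at 37 C, One-Glo luminescence was measured.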

[4] = target: Peroxisome proliferator-activated receptor alpha (Homo sapiens) (UniProt Q07869); experiment: qHTS assay for small molecule agonists of the peroxisome proliferator-activated receptor alpha (PPARalpha) signaling pathway (AID 651778); settings: PathHunter PPARalpha complementation, chemiluminescence, 6 h; active compounds read high
Sequence of Peroxisome proliferator-activated receptor alpha (Homo sapiens) (Q07869 whole entry, looked up, the tested form may be a part): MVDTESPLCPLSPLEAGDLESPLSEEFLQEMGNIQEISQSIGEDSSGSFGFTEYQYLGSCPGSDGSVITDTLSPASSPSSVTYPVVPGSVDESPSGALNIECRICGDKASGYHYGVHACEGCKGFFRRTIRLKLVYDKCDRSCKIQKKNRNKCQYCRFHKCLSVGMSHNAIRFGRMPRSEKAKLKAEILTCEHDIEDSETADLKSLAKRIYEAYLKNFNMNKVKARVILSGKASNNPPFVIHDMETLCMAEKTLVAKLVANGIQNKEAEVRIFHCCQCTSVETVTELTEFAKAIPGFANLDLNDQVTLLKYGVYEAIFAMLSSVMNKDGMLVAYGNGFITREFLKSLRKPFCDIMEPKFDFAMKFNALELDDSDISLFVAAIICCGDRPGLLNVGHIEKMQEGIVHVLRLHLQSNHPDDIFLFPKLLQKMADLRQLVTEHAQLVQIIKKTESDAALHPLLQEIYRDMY
Outline: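 Enzyme-fragment complementation assay in which ligand-bound PPARalpha translocates and forms an active enzyme that generates chemiluminescence. Cells were plated overnight, exposed to compound for 6 hr at 37 C, and then given detection reagent for 60 min at room temperature.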

[5] = qHTS for Inhibitors of Ubiquitin-specific Protease USP2a Using CHOP2 as the Reporter: K633 Counterscreen (AID 652168); settings: No-enzyme DiUb K48 IQF substrate fluorescence interference, kinetic; series mostly up to 57.5 µM
Outline: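 Cell-free interference counterscreen without USP2a: compounds pinned into enzyme-free buffer (20 mM Tris pH 8, 2 mM beta-mercaptoethanol, 0.05% Chaps), then DiUb K48-4IQF substrate added (100 nM stock); fluorescence read kinetically, Ex 525/Em 598.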

[6] = qHTS for Inhibitors of Ubiquitin-specific Protease USP2a Using CHOP2 as the Reporter: Cytotox Assay (AID 652170); settings: HCT116 viability, CellTiter-Glo luminescence, 72 h; further: potency means the concentration at half of the fitted maximal effect; nearly all actives have a fitted effect of over 70% in size
Outline: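 HCT116 human colon cancer cells, 600 per well in DMEM with 10% FBS, exposed to compounds for 72 hr at 37 deg C. ATP measured by CellTiter-Glo luminescence, normalized to DMSO cells and no-cell background.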

[7] = target: Ubiquitin carboxyl-terminal hydrolase 2 (Homo sapiens) (UniProt O75604); experiment: qHTS for Inhibitors of Ubiquitin-specific Protease USP2a Using CHOP2 as the Reporter: K484 Substrate (AID 652173); settings: USP2 cleavage of DiUb K48 IQF substrate, fluorescence;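 further: cleavage of internally quenched K48 di-ubiquitin substrate measured as rising fluorescence over time; potency means the concentration at half of the fitted maximal effect; nearly all actives have a fitted effect of over 70% in size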
Sequence of Ubiquitin carboxyl-terminal hydrolase 2 (Homo sapiens) (O75604 whole entry, looked up): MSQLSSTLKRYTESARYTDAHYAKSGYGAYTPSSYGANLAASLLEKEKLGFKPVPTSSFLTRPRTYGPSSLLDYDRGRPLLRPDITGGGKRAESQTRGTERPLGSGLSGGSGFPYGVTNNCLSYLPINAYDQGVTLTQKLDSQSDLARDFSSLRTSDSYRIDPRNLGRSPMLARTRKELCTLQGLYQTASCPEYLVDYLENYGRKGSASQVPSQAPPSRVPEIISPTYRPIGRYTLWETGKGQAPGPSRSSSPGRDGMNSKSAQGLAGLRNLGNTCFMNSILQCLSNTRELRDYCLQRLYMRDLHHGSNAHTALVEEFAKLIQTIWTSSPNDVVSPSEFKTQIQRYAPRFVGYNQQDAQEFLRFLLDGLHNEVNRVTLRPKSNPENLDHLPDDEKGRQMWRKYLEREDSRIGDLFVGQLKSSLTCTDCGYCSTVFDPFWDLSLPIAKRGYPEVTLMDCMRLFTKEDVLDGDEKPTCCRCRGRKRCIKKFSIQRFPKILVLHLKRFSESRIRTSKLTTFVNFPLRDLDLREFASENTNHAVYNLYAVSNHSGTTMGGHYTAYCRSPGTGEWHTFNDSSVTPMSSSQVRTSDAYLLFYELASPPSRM
Outline: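 USP2 (dispensed at 5 nM) was pinned with compounds, then DiUb K48 internally quenched fluorescent substrate (dispensed at 100 nM) was added. The buffer was 20 mM Tris pH 8, 2 mM beta-mercaptoethanol and 0.05% CHAPS. Cleavage was read kinetically as rising fluorescence, Ex 525/Em 598.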

[8] = target: Tyrosine-protein kinase Yes (Homo sapiens) (UniProt P07947); experiment: qHTS for small molecule inhibitors of Yes1 kinase: Primary Screen (AID 686947); settings: Yes1 kinase biochemical qHTS inhibition; series mostly up to 76.9 µM; further: nearly all actives have a fitted effect of over 60% in size; further: potency means the concentration at half of the fitted maximal effect
Sequence of Tyrosine-protein kinase Yes (Homo sapiens) (P07947 whole entry, looked up): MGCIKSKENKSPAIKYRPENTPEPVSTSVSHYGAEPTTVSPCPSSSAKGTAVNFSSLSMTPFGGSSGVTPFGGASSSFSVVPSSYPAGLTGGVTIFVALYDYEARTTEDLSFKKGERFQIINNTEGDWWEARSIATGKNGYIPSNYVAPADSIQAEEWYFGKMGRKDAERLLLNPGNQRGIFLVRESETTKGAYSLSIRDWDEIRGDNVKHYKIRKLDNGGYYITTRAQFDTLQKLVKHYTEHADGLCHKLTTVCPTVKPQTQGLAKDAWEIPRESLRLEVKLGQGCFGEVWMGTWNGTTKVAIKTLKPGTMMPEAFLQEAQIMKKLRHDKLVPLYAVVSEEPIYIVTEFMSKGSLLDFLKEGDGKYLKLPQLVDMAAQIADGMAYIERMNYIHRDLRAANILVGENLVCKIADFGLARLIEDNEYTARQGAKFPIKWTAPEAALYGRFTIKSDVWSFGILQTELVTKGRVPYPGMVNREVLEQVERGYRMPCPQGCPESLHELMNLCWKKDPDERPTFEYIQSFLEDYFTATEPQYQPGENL
Outline: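 Yes1 (4 nM) preincubated 20 min with compound, then 60 min room-temperature reaction with 0.1 mM ATP and 0.3 mg/mL poly(E4Y) in pH 7.5 Tris, 10 mM MgCl2. ADP measured by ADP-Glo luminescence, normalised to enzyme/no-enzyme controls.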

[9] = qHTS for small molecule inhibitors of Yes1 kinase: Counter Assay (AID 686950); settings: series mostly up to 76.9 µM;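 further: no kinase present so only ADP-Glo detection of a fixed ADP amount is tested; luminescence from ADP-Glo reporting ADP in a fixed ATP and ADP mixture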
Outline: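 Enzyme-free detection counter-screen: compounds preincubated 20 min in buffer, then 0.08 mM ATP plus 0.02 mM ADP added for 60 min at room temperature; ADP-Glo luminescence. Buffer 50 mM Tris pH 7.5, 10 mM MgCl2, 150 mM NaCl; normalized to ATP+ADP and ATP-only controls.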

Question: Which activation [1] does the source give for `O=C(O)CCCc1c[nH]c2ccccc12` here?
Answer: -6.63%

Question: What about the activation [2] of the same compound?
Answer: -1.42%

Question: What about the activation [3] of the same compound?
Answer: 1.2%

Question: What about the max response [4] of the same compound?
Answer: -0.171%

Question: For `Cc1ccc(S(=O)(=O)Nc2cc(Cl)ccc2C(=O)Nc2nc(-c3ccccc3)cs2)cc1`, which outcome [5] is on record?
Answer: inactive

Question: What about the Potency [6] of the same compound?
Answer: 5.26 µM (active)

Question: And the Potency [7]?
Answer: 1.22 µM (active)

Question: What does the source list for `C1Cc2[nH]nc(-c3nn[nH]n3)c2C1`?
Answer: Potency [8]: inactive; outcome [9]: inactive

Question: What does the source list for `Cc1cn2c(-c3cn[nH]c3)cnc2c(Nc2ccc(C(=O)N3CCNCC3)cc2F)n1`?
Answer: Potency [8]: 21.8 µM (active); outcome [9]: inactive

Question: Which results are given for `COc1ccc2c(c1)CC[C@@H](CN(C)CC(=O)O)[C@H]2c1ccccc1`?
Answer: Potency [8]: inactive; outcome [9]: inactive

Question: Which Potency [8] does the source give for `Nc1nccc(Oc2ccc(NC(=O)c3c[nH]cc(-c4ccc(F)cc4)c3=O)cc2F)c1Cl` here?
Answer: 48.7 µM (active)

Question: What about the outcome [9] of the same compound?
Answer: inactive

Question: What does the source list for `CC(C)(O)CCc1ccc(OCc2cc(-c3cccc(OC(F)F)c3)c3ncccc3c2)cc1`?
Answer: Potency [8]: inactive; outcome [9]: inactive

Question: Which results are given for `CC=C1NC(=O)[C@H]2CSSCCC=C[C@H](CC(=O)N[C@H](C(C)C)C(=O)N2)OC(=O)[C@H](C(C)C)NC1=O`?
Answer: Potency [8]: inactive; outcome [9]: inactive

Question: For `C=C1C(=CC=C2CCCC3(C)[C@@H]([C@H](C)C=CC=CC(O)(CC)CC)CC[C@@H]23)C[C@@H](O)C[C@@H]1O` (some centres not stated), which Potency [8] is on record?
Answer: inactive

Question: And the outcome [9]?
Answer: inactive

Question: Which results are given for `CC(=O)OCC(=O)[C@@]1(O)[C@H](C)C[C@H]2[C@@H]3C=C(C)C4=Cc5c(cnn5-c5ccccc5)C[C@]4(C)[C@@H]3[C@@H](O)C[C@@]21C`?
Answer: Potency [8]: inactive; outcome [9]: inactive

Question: For `Nc1ccccc1NC(=O)c1ccc(CNc2nccc(-c3cccnc3)n2)cc1`, which Potency [8] is on record?
Answer: inactive

Question: What about the outcome [9] of the same compound?
Answer: inactive

Question: Which Potency [8] does the source give for `CC(C)C[C@H](NC(=O)CNC(=O)c1cc(Cl)ccc1Cl)B(O)O` here?
Answer: inactive

Question: What about the outcome [9] of the same compound?
Answer: inactive

Question: Which Potency [8] does the source give for `Cc1cc(Nc2cc(N3CCN(C)CC3)nc(C=Cc3ccccc3)n2)n[nH]1` here?
Answer: 0.0307 µM (active)

Question: And the outcome [9]?
Answer: inactive

Question: With `Nc1nc(-c2nn(Cc3ccccc3F)c3ncccc23)nc(N)c1N1CCOCC1` as the compound, how does the Potency [8] read?
Answer: inactive

Question: What about the outcome [9] of the same compound?
Answer: inactive

Question: Which Potency [8] does the source give for `Nc1ccccc1NC(=O)c1ccc(CNC(=O)OCc2cccnc2)cc1` here?
Answer: 15.4 µM (active)

Question: And the outcome [9]?
Answer: inactive

Question: With `CC1(C)CCC(c2ccc(Cl)cc2)=C(CN2CCN(c3ccc(C(=O)NS(=O)(=O)c4ccc(N[C@H](CCN5CCOCC5)CSc5ccccc5)c(S(=O)(=O)C(F)(F)F)c4)cc3)CC2)C1` as the compound, how does the Potency [8] read?
Answer: 30.7 µM (active)

Question: And the outcome [9]?
Answer: inactive

Question: Which Potency [8] does the source give for `Cn1cncc1[C@@](N)(c1ccc(Cl)cc1)c1ccc2c(c1)c(-c1cccc(Cl)c1)cc(=O)n2C` here?
Answer: inactive

Question: And the outcome [9]?
Answer: inactive

Question: With `Cc1cn(-c2cc(NC(=O)c3ccc(C)c(Nc4nccc(-c5cccnc5)n4)c3)cc(C(F)(F)F)c2)cn1` as the compound, how does the Potency [8] read?
Answer: inactive

Question: And the outcome [9]?
Answer: inactive

Question: What does the source list for `CC(C)[C@H](C(=O)Nc1ccc(C(=O)NO)cc1)c1ccccc1`?
Answer: Potency [8]: inactive; outcome [9]: inactive

Question: For `CCN1CCN(CC(=O)Nc2ccc(-c3cccc4c(=O)cc(N5CCOCC5)oc34)c3sc4ccccc4c23)CC1`, which Potency [8] is on record?
Answer: inactive

Question: What about the outcome [9] of the same compound?
Answer: inactive

Question: Which Potency [8] does the source give for `O=C(NCCCNc1nc(Nc2cccc(NC(=O)N3CCCC3)c2)ncc1I)c1cccs1` here?
Answer: 1.37 µM (active) and 1.22 µM (active)

Question: And the outcome [9]?
Answer: inactive

Question: Which Potency [8] does the source give for `Cc1[nH]c2ccccc2c1CCNCc1ccc(C=CC(=O)NO)cc1` here?
Answer: 13.7 µM (active)

Question: What about the outcome [9] of the same compound?
Answer: inactive

Question: Which Potency [8] does the source give for `CCC(=C(c1ccccc1)c1ccc(OCCN(C)C)cc1)c1ccccc1` here?
Answer: inactive

Question: And the outcome [9]?
Answer: inactive

Question: With `O=C(O)c1ccc2c(c1)nc(Nc1cccc(Cl)c1)c1ccncc12` as the compound, how does the Potency [8] read?
Answer: 0.487 µM (active)

Question: What about the outcome [9] of the same compound?
Answer: inactive

Question: Which results are given for `O=C(Nc1cc(C(F)(F)F)cc(C(F)(F)F)c1)c1cc(Cl)ccc1O`?
Answer: Potency [8]: inactive; outcome [9]: inactive

Question: With `Cc1ccc(C(=O)Nc2cccc(C(F)(F)F)c2)cc1-c1ccc2nc(NCCN3CCOCC3)ncc2c1` as the compound, how does the Potency [8] read?
Answer: 0.0077 µM (active)

Question: What about the outcome [9] of the same compound?
Answer: inactive

Question: Which results are given for `COc1ccc(OC)c(-c2nnc3ccc(-c4ccc(OC)c(O[C@@H]5CCOC5)c4)nn23)c1`?
Answer: Potency [8]: inactive; outcome [9]: inactive

Question: With `CCOc1cc2ncc(C#N)c(Nc3ccc(F)c(Cl)c3)c2cc1NC(=O)C=CCN(C)C` as the compound, how does the Potency [8] read?
Answer: 0.0434 µM (active)

Question: What about the outcome [9] of the same compound?
Answer: inactive

Question: Which Potency [8] does the source give for `CN1CCN(c2cc(C(=O)Nc3ccc4c(c3)-c3c(c(C(N)=O)nn3-c3ccc(F)cc3)CC4)c(Cl)cn2)CC1` here?
Answer: inactive

Question: What about the outcome [9] of the same compound?
Answer: inactive

Question: Which results are given for `COc1ccc(CC2SC(=O)NC2=O)cc1C(=O)NCc1ccc(C(F)(F)F)cc1` (configuration not stated)?
Answer: Potency [8]: inactive; outcome [9]: inactive

Question: Which results are given for `Cc1ccc(-c2ncn(-c3ccc(Nc4nccc(-c5cccc(N6CCOCC6)c5)n4)cc3)n2)cn1`?
Answer: Potency [8]: 12.2 µM (active); outcome [9]: inactive

Question: Which Potency [8] does the source give for `CC[C@@H]1C(=O)N(C)c2cnc(Nc3ccc(C(=O)NC4CCC(N5CCN(CC6CC6)CC5)CC4)cc3OC)nc2N1C(C)C` (some centres not stated) here?
Answer: inactive

Question: What about the outcome [9] of the same compound?
Answer: inactive
